Experimental data as given in PubChem BioAssay AID2685 (National Center for Advancing Translational Sciences (NCATS), 2010).
In all, about 320,000 compounds went through this assay and about 2,100 (0.66%) were called active. Inconclusive results (about 53%) are left out. This is one part of a sample in which actives are shown more often than they occur. Calls follow the shape of the dose curve; as a rule, active = well fitted inhibition curve with a large enough effect in the signal ratio, with a control signal flat (not every such curve was filed as active); inconclusive = small, poorly fitted or top-dose-only effect, or effect the other way, or a change in a side signal; inactive = flat fitted curve, though single readings scatter; the % refers to the signal ratio.

test: qHTS Assay for Lipid Storage Modulators in Drosophila S3 Cells; settings: BODIPY lipid droplet fluorescence, 18-24 h, cells fed with added oleic acid; cell number change: measured here: cell count max response; series mostly up to 46.1 µM;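 as to cell number change: cells counted by Cell Tracker Red CMTPX staining in the red channel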; as to lipid storage change, negative = inhibition: % is scaled to controls: 0 for no effect and ±100 for the full control effect
Procedure, shortened: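 Drosophila S3 cells loaded with oleic acid (400 uM, as added) and compounds at several concentrations; lipid droplets imaged by 488-nm laser-scanning cytometry, 500–530 nm intensity and object ratio to cell channel. Percent activity normalized to 20 uM Triacsin C.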
Potency is read from the fitted curve at half-maximal effect.

Compound | Potency | cell number change [%] | lipid storage change, negative = inhibition
COc1cc(C(=O)NC(C)c2ccc(S(N)(=O)=O)cc2)ccc1OCC(=O)N1CCOCC1 (stereo not given) | inactive | 9.66 | –
CC(NC(=O)c1ccc(Br)cc1)C(=O)NC1=NCCS1 (stereo not given) | – | 5.62 | -5.54% [at 9.22 µM] (inactive)
Cc1cc(NC(=O)c2ccc(S(=O)(=O)N(C)CC3CCCO3)cc2)no1 (stereo not given) | inactive | – | –
CCC(=O)Nc1ccc(S(=O)(=O)c2ccc(NC(=O)CC)cc2)cc1 | 10.3 µM (active) | 0.0647 | –
CCOC(=O)C1=C(C)NC2=C(C(=O)c3ccccc32)C1c1cccc2ccccc12 (stereo not given) | 16.4 µM (active) | -15.2 | –
CC(C)(C)c1cc(C(=O)NNc2ccc(OC(F)(F)F)cc2)n(Cc2ccccc2)n1 | inactive | 8.19 | –
COCCn1c(=O)[nH]c2cc(C(=O)NCCN3CCN(c4ccccc4F)CC3)ccc2c1=O | inactive | -8.35 | –
O=C(O)c1cc(-c2ccccc2Cl)n(-c2ccccc2)n1 | inactive | 19.7 | –
C(=NC12CN3CN(CN(C3)C1)C2)c1ccc2c(c1)OCO2 | 25.9 µM (active) | -2.59 | –
O=C(CBr)Nc1c2c(nn1-c1ccccc1)CSC2 | inactive | 23.5 | –
CN(Cc1ccc(F)cc1)S(=O)(=O)c1nnc(NC(=O)c2ccccc2)s1 | inactive | 3.05 | –
Cc1cc(=O)oc(C)c1C(=O)N1CCN(c2ccc(F)cc2)CC1 | 23.1 µM (active) | -3.9 | –
CC12CCC(=O)N1C(C(=O)OCC(=O)Nc1cccc(S(=O)(=O)N3CCCCCC3)c1)CS2 (stereo not given) | inactive | – | –
CCCS(=O)(=O)c1nc(S(=O)(=O)c2ccc(C)cc2)c(NCCCN(C)C)s1 | inactive | 6.73 | –
COc1ccccc1C(CC(=O)Nc1ccc(C)c(C)c1)c1ccc(OC(C)C)cc1 (stereo not given) | inactive | 11.9 | –
CCC(Sc1ccc(C(=O)O)cc1)C(=O)O (stereo not given) | inactive | 22.4 | –
O=C(CN1CCN(S(=O)(=O)c2ccccc2)CC1)NC1CC1 | inactive | -0.697 | –
CCCCCCSc1ccc(-c2nc3ccc(C)cn3c2NC2CCCCC2)cc1 | 11.6 µM (active) | – | –
Cc1cccc(-n2ncc3c2CCCC3NC(=O)CCN2CCCCO2)c1C (stereo not given) | inactive | -4.74 | –
C/C(CCc1ccco1)=N/NC(=O)CCC(=O)Nc1cccc(Cl)c1 | inactive | 0.649 | –
COc1ccccc1C1NC(=O)NC(C)=C1C(=O)OC1CCCCC1 (stereo not given) | inactive | -18.5 | –
CN(C)CCNc1oc(-c2cccc(Cl)c2)nc1C#N | inactive | – | –
Cc1ccc2c(c1)c1nnc(SCC(=O)NC3CC3)nc1n2C | 5.8 µM (active) | 0.855 | –
CCOCCCNC(=S)N(Cc1ccccc1)Cc1nc2ccccc2c(=O)[nH]1 | 0.92 µM (active) | 5.59 | –

Compound | Potency | cell number change [%] | lipid storage change, negative = inhibition
O=C(C#Cc1ccccc1)Nc1ccc(F)cc1 | inactive | -2.07 | –
CCCN(CCC)Cc1c(C(=O)N/N=C/c2c[nH]c3ccccc23)nnn1-c1nonc1N | inactive | 9.46 | –
Cc1nc2ccccn2c1C(=O)NNC(=O)Nc1ccccc1 | inactive | – | –
CCOc1ccc(C(=O)OCC(=O)N2CCCC2)cc1OCC | inactive | -21 | –
CCOC(=O)C(=CNc1ccc(S(N)(=O)=O)cc1)C(=O)OCC | inactive | -11.4 | –
CC1CCCN(CCC(=O)c2ccc(Br)cc2)C1 (stereo not given) | inactive | -9.39 | –
Cc1ccc(-n2nc3c(c2NC(=O)C2CCCC2)CS(=O)(=O)C3)cc1 | inactive | -12.8 | –
Cc1ccc2c(c1)C1CN(C)CCC1N2S(=O)(=O)c1cccc(F)c1 (stereo not given) | 14.6 µM (active) | -8.15 | –
CCOc1ccc(NC(=O)COc2ccc3c(c2)CCC3)cc1OC | inactive | -12.3 | –
Cc1nn(CC(=O)NC(C)C)c(C)c1[N+](=O)[O-] | inactive | 17.1 | –
Cn1ccs/c1=N\C(=O)Nc1cccc(Cl)c1 | inactive | 1.31 | –
Cc1ccc(C)c(NC(=O)CN(C)C(=O)Cc2ccccc2)c1 | inactive | 0.0719 | –
O=C(NC(=S)NCc1ccco1)c1ccccc1 | inactive | 2.74 | –
N#Cc1ccc(Cl)cc1NC(=O)CNCc1cccs1 | inactive | 4.81 | –
CS(=O)(=O)c1cccc(C(=O)NCc2ccccc2)c1 | inactive | – | –
COc1ccc(-n2cc(CN(C)C(C)c3ccncn3)c(-c3cccc(F)c3)n2)cc1 (stereo not given) | inactive | -0.848 | –
NC(=O)C1CCCN(Cc2ccc(Cl)cc2)C1 (stereo not given) | 29.1 µM (active) | -11.1 | –
CCN1C(=O)[C@@H]2C(C(=O)c3cnccn3)=NN[C@@H]2C1=O | inactive | 10.4 | –
O=C(O)CCc1ccc(-c2ccc(Br)cc2)n1Cc1ccco1 | 6.51 µM (active) | -8.78 | –
CCN(CC)CCNC(=O)CCn1nc(-c2ccc(Cl)cc2)ccc1=O | inactive | 9.34 | –
CC(C)(CO)NC12CC3CC(CC(C3)C1)C2 | 0.058 µM (active) | -20.6 | –
Cc1cc(Nc2ccccc2)nc(NCc2ccccc2)n1 | 8.2 µM (active) | -27.7 | –
CN1/C(=C\C=N\NC(=O)c2ccc(O)cc2)C(C)(C)c2ccccc21 | 2.31 µM (active) | -19.2 | –
NNC(=O)CC(=O)NC1(Cc2ccc(O)cc2)CCCCC1 | inactive | 4.44 | –

Compound | Potency | cell number change [%] | lipid storage change, negative = inhibition
NNC(=O)COc1ccc2oc3c(c2c1)CCCC3 | inactive | 10.5 | –
CCCN1C(=O)S/C(=C\c2ccc(N3CCOCC3)cc2C)C1=O | inactive | -13.4 | –
CCOC(=O)CN1C(=O)C(O)(c2c(C)[nH]c3ccccc23)c2ccccc21 (stereo not given) | inactive | 8.53 | –
CCCCc1nnc(NC(=O)C(C)Sc2nc(O)c(Cc3ccccc3)c(=O)[nH]2)s1 (stereo not given) | inactive | -6.85 | –
CC(C(=O)NC1=NCCS1)N1C(=O)C2CC=CCC2C1=O (stereo not given) | 29.1 µM (active) | -25.7 | –
CC1CC(C)CN(CCCNC(=O)C2CCCN(c3ncnc4c3nc3n4CCCCC3)C2)C1 (stereo not given) | inactive | 27 | –
O=C(c1ccccc1)N1CCCc2ccccc21 | inactive | 0.741 | –
C=CCN1C(=O)C(CC(=O)NCC)SC1=Nc1ccccc1OC (stereo not given) | inactive | -0.552 | –
CSc1ccc(CN(C)C(=O)CSCC(=O)Nc2cc(C)on2)cc1 | inactive | 13.3 | –
COc1ccc(-c2nc(/C=C3\C(C)=Nc4ccccc43)c(O)o2)cc1 | inactive | 8.93 | –
COC(c1ccccc1)c1nnc(CCC(=O)N2CCN(C3CCCC3)CC2)o1 (stereo not given) | inactive | 22.7 | –
C=CCn1c(SCC(=O)NC(=O)c2cccc([N+](=O)[O-])c2)nnc1-c1ccccc1F | inactive | -9.47 | –
CN(C)c1cccc(C(=O)NCc2ccccc2Cl)c1 | inactive | – | –
COc1cc(/C=C(/C#N)C(=O)NCc2ccccc2)cc(OC)c1OC | inactive | -27.2 | –
O=C(NC(Cc1ccccc1)C(=O)O)c1ccco1 (stereo not given) | inactive | 6.62 | –
CC12CCC(C(=O)Nc3ccccc3)(C(Br)C1=O)C2(C)C (stereo not given) | inactive | -7.13 | –
COc1ccc(N2CCn3c2nc2c3c(=O)n(CCN3CCOCC3)c(=O)n2C)cc1 | inactive | -1.98 | –
CSC1=NCCN1C(=O)C12CC3CC(CC(C3)C1)C2 | 1.3 µM (active) | -43.3 | –
O=c1oc(-c2cccc([N+](=O)[O-])c2)nc2ccccc12 | inactive | 0.88 | –
COc1ccc(/C=C2/SC(=O)N(CCNC(=O)C3CCCN3C(=O)c3cccs3)C2=O)cc1 (stereo not given) | 20.6 µM (active) | -3.84 | –
Cc1c(N=C/C=C/c2ccccc2)cnn1C | inactive | 0.211 | –
CSC1=NCCN1S(=O)(=O)c1ccc2ccccc2c1 | inactive | 1.31 | –
Cc1ccc(NC(=O)c2sc3nc4c(c(-c5ccco5)c3c2N)CCC4)cc1 | inactive | -11.1 | –
O=C(CN1C(=O)CCS(=O)(=O)c2ccccc21)Nc1cccc(Cl)c1 | inactive | -9.4 | –

Compound | Potency | cell number change [%] | lipid storage change, negative = inhibition
CCNC(=S)NCc1ccc2[nH]c(C)cc2c1 | inactive | 15.9 | –
CCOc1ccc(-c2ccc(/C=C3/C(=N)N4C=CSC4=NC3=O)o2)c([N+](=O)[O-])c1 | inactive | 4.83 | –
COC(=O)c1ccccc1Oc1ccc(NC(=O)CCCl)cc1 | inactive | -3.28 | –
COc1cc(C(=O)O)cc(OC)c1OCc1cc(C(=O)O)oc1C | inactive | -10.9 | –
Cc1onc(-c2ccccc2Cl)c1C(=O)Oc1cc(N)n(S(=O)(=O)c2ccc(F)cc2)n1 | inactive | -4.68 | –
Cc1nc2ccccn2c1C(=O)c1ccccc1 | inactive | 15.8 | –
CC1(C)O[C@H]2CC(=O)OC[C@@]23C1CC(=O)[C@]1(C)C3CC[C@@]2(C)[C@H](c3ccoc3)OC(=O)[C@H]3O[C@]321 (stereo not given in full) | inactive | – | –
Cc1cccc(OCCC(=O)NNC(=O)c2ccoc2C)c1 | inactive | -9.1 | –
CC(=O)Nc1ccc(S(=O)(=O)NCCC(=O)NCCOc2ccccc2)cc1 | inactive | -2.82 | –
CCn1cc(CNC(=O)c2ccc(OC3CCN(Cc4ccccn4)CC3)cc2)cn1 | 3.66 µM (active) | -18.8 | –
O=C(NCCCCO)c1ccc2c3c(cccc13)CC2 | inactive | -6.57 | –
Cc1ccsc1C(=O)Nc1ccc2c(c1)OCCO2 | inactive | – | –
CCCn1c(N)c(C(=O)CN(C)CC(=O)Nc2ccccc2C(F)(F)F)c(=O)[nH]c1=O | 7.31 µM (active) | -17.2 | –
O=C(COC(=O)Cn1cnc2ccccc21)NCCC1=CCCCC1 | inactive | -15.3 | –
COc1cc(NCC(=O)Nc2cccc(S(=O)(=O)N3CCCCC3)c2)cc(OC)c1OC | inactive | -2.08 | –
Cc1nc(Nc2ccccc2Br)c2nnn(Cc3ccccc3)c2n1 | inactive | 8.19 | –
CN(CC1CCCO1)S(=O)(=O)c1ccc(C(=O)Nc2ccc3c(c2)OCO3)cc1 (stereo not given) | inactive | 16.6 | –
C=CCn1c(SCc2nc3ccccc3nc2C)nnc1-c1ccoc1C | inactive | -18.3 | –
O=C(Cn1cc([N+](=O)[O-])cn1)Nc1nc2ccccc2s1 | inactive | – | –
O=[N+]([O-])c1ccc(/C=N/Nc2nc(N3CCCCC3)nc(N3CCCCC3)n2)cc1 | inactive | -0.784 | –
CCOc1ccc(S(=O)(=O)NCc2csc(C)n2)cc1 | inactive | – | –
